# Laboratory results from ChEMBL document CHEMBL2218924, “A broad activity screen in support of a chemogenomic map for kinase signalling research and drug discovery” (Biochem J, 2013).
# Assays:
# [1] = target: T1, Ephrin type-A receptor 3 (Homo sapiens) (UniProt P29320); details: at 10 µM
# T1 sequence (whole entry): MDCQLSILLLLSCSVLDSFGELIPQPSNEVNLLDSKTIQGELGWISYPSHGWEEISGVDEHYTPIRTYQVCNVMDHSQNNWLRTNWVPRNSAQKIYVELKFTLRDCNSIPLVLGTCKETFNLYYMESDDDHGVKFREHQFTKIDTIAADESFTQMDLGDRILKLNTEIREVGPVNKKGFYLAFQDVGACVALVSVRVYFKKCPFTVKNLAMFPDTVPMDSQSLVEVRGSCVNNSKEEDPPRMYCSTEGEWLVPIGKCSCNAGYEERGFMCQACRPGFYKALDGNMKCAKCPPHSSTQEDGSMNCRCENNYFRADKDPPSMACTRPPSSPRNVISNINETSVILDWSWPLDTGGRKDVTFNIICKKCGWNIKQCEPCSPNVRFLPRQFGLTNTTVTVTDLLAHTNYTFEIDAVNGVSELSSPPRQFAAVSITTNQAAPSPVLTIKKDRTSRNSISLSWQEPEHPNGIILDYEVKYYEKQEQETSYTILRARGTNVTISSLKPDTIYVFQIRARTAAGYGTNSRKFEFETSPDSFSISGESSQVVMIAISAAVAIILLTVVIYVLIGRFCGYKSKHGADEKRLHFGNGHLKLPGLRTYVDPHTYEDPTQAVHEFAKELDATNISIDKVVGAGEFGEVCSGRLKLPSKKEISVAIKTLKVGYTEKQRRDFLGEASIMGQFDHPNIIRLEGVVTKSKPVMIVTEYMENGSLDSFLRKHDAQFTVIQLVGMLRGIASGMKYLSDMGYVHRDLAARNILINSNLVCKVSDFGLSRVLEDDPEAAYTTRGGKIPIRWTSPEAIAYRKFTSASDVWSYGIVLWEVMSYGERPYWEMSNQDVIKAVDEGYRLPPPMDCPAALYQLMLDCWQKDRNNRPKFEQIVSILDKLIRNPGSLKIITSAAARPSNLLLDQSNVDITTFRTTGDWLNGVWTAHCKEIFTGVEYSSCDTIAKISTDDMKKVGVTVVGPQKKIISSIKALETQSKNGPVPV
# [2] = target: Ephrin type-A receptor 4 (Homo sapiens) (UniProt P54764); details: at 1 µM
# Ephrin type-A receptor 4 (Homo sapiens), sequence (P54764 whole entry): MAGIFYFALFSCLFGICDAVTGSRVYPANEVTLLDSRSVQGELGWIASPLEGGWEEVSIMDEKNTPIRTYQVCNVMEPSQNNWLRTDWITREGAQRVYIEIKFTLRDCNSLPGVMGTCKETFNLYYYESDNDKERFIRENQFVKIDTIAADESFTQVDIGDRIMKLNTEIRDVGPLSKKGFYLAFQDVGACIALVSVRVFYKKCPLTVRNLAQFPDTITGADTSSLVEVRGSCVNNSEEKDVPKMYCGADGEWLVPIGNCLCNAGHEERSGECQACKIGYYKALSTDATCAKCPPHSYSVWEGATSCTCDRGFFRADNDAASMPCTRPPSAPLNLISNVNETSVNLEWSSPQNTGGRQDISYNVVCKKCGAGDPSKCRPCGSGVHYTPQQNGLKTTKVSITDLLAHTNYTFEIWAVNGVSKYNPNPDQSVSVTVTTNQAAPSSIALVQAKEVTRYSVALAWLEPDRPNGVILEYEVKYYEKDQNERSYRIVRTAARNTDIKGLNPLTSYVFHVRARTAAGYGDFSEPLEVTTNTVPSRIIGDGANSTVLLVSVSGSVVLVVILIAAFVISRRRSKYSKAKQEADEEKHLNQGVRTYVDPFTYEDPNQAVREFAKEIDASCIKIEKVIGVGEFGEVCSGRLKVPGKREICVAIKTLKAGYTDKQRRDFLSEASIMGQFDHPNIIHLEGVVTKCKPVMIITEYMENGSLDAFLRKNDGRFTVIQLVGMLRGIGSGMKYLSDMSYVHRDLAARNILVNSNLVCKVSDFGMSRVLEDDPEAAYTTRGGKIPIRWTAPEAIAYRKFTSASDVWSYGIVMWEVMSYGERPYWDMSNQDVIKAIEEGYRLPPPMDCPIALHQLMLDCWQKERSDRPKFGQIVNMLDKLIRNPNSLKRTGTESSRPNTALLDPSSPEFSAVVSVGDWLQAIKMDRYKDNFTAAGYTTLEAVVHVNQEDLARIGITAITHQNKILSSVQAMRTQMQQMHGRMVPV
# [3] = target: Ephrin type-A receptor 4 (Homo sapiens) (UniProt P54764); details: at 10 µM
# [4] = target: Ephrin type-A receptor 5 (Homo sapiens) (UniProt P54756); details: at 1 µM
# Ephrin type-A receptor 5 (Homo sapiens), sequence (P54756 whole entry): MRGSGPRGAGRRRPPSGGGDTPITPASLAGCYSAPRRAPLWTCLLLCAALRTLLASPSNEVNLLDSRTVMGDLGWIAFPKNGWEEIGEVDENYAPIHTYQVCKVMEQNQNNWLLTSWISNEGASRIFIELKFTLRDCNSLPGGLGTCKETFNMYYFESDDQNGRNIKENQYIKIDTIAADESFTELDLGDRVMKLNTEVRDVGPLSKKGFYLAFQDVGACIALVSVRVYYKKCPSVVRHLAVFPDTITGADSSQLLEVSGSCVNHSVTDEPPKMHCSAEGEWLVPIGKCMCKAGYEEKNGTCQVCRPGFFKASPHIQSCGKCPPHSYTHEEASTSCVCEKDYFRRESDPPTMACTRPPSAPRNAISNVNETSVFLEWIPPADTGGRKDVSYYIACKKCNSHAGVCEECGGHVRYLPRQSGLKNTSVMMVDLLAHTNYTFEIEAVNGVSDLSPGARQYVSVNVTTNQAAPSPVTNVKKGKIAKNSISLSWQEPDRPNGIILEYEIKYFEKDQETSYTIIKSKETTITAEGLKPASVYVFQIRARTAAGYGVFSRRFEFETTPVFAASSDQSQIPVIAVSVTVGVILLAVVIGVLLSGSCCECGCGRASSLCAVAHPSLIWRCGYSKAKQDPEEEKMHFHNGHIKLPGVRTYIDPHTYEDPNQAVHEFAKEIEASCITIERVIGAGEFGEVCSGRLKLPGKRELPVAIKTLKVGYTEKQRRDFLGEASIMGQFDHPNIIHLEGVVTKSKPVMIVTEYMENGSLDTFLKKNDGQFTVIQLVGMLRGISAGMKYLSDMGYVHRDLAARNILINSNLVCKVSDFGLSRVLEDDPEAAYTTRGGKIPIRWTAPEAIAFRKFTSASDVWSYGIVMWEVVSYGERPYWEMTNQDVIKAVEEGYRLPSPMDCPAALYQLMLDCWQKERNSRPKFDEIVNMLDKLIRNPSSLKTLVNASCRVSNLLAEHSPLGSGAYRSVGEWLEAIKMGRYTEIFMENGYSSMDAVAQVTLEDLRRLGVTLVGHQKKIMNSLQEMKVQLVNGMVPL
# [5] = target: Ephrin type-A receptor 5 (Homo sapiens) (UniProt P54756); details: at 10 µM
# [6] = target: Ephrin type-A receptor 7 (Homo sapiens) (UniProt Q15375); details: at 1 µM
# Ephrin type-A receptor 7 (Homo sapiens), sequence (Q15375 28-998 limits assumed): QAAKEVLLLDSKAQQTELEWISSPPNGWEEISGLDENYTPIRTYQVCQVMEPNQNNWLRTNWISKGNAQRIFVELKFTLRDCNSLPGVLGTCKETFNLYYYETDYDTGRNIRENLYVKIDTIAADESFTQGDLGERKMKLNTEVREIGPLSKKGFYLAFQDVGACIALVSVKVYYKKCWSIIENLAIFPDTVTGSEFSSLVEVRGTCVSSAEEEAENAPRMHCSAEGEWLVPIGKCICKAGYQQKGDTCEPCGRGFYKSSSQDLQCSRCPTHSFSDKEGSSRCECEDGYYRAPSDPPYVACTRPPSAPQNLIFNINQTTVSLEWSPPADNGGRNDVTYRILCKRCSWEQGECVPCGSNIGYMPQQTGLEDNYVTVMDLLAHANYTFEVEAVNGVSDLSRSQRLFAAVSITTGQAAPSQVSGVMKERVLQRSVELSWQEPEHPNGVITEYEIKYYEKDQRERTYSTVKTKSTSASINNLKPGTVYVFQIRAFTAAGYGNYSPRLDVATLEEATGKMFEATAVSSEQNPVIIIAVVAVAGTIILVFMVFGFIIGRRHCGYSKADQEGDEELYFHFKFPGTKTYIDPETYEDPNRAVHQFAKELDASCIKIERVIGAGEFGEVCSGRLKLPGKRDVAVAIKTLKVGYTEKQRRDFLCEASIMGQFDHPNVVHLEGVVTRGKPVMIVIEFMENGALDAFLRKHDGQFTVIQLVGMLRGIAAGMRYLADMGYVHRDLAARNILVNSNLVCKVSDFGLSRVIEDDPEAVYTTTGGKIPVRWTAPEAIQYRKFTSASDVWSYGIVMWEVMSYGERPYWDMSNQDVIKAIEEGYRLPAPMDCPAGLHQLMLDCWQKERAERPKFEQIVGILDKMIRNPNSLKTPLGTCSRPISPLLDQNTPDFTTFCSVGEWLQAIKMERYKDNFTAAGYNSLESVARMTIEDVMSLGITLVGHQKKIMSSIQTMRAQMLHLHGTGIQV
# [7] = target: Ephrin type-A receptor 7 (Homo sapiens) (UniProt Q15375); details: at 10 µM
# [8] = target: T2, Ephrin type-A receptor 8 (Homo sapiens) (UniProt P29322); details: at 1 µM
# T2 sequence (whole entry): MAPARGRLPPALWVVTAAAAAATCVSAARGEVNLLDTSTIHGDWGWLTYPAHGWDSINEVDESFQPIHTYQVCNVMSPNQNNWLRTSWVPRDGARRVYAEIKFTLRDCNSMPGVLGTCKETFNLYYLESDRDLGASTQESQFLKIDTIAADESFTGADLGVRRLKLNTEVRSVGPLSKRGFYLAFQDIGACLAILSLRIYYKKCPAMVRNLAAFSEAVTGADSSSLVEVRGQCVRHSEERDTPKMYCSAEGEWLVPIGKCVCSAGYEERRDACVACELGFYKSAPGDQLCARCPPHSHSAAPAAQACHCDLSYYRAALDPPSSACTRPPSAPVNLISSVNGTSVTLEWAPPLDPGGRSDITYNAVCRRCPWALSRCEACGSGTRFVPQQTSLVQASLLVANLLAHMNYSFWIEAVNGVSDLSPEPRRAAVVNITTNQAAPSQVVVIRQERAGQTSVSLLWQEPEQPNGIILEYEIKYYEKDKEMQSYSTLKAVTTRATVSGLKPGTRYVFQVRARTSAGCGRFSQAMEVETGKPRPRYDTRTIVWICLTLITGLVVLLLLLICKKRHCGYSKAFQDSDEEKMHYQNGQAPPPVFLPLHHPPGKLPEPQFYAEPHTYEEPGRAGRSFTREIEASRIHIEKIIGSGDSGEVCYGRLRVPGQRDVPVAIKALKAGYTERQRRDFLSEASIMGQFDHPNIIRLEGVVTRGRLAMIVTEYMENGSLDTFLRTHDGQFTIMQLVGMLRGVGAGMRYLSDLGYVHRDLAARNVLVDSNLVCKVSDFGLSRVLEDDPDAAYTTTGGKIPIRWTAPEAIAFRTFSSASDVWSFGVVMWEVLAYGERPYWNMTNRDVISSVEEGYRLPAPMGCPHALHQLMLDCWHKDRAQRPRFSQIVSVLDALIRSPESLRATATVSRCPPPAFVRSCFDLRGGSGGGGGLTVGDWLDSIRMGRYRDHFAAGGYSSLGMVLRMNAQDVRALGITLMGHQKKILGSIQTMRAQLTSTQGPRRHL
# [9] = target: T2, Ephrin type-A receptor 8 (Homo sapiens); details: at 10 µM
# [10] = target: T3, Ephrin type-B receptor 1 (Homo sapiens) (UniProt P54762); details: at 1 µM
# T3 sequence (whole entry): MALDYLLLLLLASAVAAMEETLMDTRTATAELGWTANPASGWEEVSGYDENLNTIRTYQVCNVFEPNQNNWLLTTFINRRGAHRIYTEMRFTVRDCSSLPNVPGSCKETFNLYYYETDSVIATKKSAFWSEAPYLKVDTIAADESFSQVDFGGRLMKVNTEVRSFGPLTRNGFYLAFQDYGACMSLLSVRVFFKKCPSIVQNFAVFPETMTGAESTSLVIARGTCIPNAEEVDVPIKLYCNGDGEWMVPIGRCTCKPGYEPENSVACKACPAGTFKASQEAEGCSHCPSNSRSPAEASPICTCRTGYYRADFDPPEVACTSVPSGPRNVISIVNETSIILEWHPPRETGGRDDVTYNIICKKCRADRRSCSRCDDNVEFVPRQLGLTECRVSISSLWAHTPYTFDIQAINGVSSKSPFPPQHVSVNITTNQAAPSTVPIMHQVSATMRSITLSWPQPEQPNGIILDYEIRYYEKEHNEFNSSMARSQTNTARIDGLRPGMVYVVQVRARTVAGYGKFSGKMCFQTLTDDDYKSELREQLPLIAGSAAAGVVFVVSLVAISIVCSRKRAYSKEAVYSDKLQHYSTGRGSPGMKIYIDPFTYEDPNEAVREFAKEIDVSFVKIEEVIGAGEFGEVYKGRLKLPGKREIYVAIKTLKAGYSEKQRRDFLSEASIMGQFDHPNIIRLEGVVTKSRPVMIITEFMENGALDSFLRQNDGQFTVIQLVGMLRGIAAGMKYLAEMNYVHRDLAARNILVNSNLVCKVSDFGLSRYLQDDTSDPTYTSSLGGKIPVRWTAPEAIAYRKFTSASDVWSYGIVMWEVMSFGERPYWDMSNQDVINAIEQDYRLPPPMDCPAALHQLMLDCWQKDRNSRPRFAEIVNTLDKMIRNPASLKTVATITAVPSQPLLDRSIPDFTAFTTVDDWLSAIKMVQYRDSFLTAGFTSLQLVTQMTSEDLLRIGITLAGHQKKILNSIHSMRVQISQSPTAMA
smiles,measurement,setting,value
O=C(Nc1cccc(Nc2cc(Nc3cccc(C(F)(F)F)c3)ncn2)c1)C1CC1,residual activity,[1],114%
same,residual activity,[2],113%
same,residual activity,[3],103%
same,residual activity,[4],98%
same,residual activity,[5],87%
same,residual activity,[6],95%
same,residual activity,[7],86%
same,residual activity,[8],98%
same,residual activity,[9],90%
same,residual activity,[10],98%
